Screening results as filed in PubChem.
This is a sample that favours compounds with a hit; in the whole collection about 2.5% have one here.
V-ATPase pHluor = alters yeast V-ATPase proton transport | S. cerevisiae, pHLuorin cytosolic pH fluorescence | response, % at 10 µM | 350,000 tested, 0.37% active | AID 504577; in the data active means response mostly above about 7.3%, no sharp cut-off; inactive means mostly below about 5.4%; further: actives read high
Efflux pump inh = blocks antifungal efflux pumps in multiplex yeast assay | AID 485275 | S. cerevisiae Candida pump triplex, Nile Red efflux | inhibition, % at 10 µM | 330,000 tested, 0.44% active;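 active means plate passing quality check with inhibition over a set limit, or well fluorescence over plate mean plus 4 SD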;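 further: Nile Red retained in pooled yeast measured as flow cytometry median fluorescence; higher means more Nile Red kept so more efflux inhibition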
AI-2 QS modul = modulators of Vibrio harveyi AI-2 quorum sensing system; 300,000 tested, 0.4% active; activity change, % at 7.5 µM; Vibrio harveyi JMH597 AI-2 luminescence/OD600 ratio, 9 h; stronger effect = lower value; strain lacks LuxN and CqsS sensors; 0 = neutral-control median; in the data active means activity change below about -75%, passing the limit was not always enough; inconclusive means no clear call, values can overlap the other calls;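 further: luminescence divided by OD600 gain over 9 h not by final OD600 alone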
SUMO Mot1 rescue = blocks SUMOylation pathway, rescuing yeast Mot1-301 growth. growth rescue, % at 18.8 µM. S. cerevisiae Mot1-301 growth rescue, ATP luminescence, 38.5C; percent above DMSO median, 100 means doubled. 320,000 tested, 1% active;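 active means every valid replicate shows activation above 250% relative to neutral control wells; inactive means the rest, any valid replicate at or below 250%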
ATG4B inhibitor = inhibitors of human ATG4B cysteine protease | Q9Y4P1 | ATG4B cleavage of LC3-PLA2, NBD-HPC fluorescence, 1 h | inhibition, % at 8.33 µM | 340,000 tested, 0.51% active; in the data active means inhibition above about 40%
Target sequence (Q9Y4P1 whole entry, looked up): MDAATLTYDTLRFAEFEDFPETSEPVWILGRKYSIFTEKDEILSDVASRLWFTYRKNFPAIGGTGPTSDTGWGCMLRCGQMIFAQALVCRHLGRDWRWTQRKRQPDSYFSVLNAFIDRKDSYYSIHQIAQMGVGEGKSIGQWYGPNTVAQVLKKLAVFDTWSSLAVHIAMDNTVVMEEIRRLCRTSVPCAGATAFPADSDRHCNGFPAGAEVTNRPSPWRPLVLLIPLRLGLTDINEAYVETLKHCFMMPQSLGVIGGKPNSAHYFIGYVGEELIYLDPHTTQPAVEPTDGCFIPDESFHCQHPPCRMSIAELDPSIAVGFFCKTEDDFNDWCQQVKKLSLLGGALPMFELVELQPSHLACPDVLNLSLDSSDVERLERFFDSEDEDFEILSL
Hits are given with their value; . = inactive; ? = inconclusive; / = no result given.

SMILES | V-ATPase pHluor | Efflux pump inh | AI-2 QS modul | SUMO Mot1 rescue | ATG4B inhibitor
COC(=O)c1ccccc1C(=O)N(Cc1cccnc1)CC1CCCN(C2CCCCC2)C1 (stereo not given) | . | . | . | . | .
Cc1ccc(C(=O)NC(=S)NCc2ccccc2)cc1Br | . | . | . | . | .
O=c1cc(N=Nc2ccc(Cl)cc2)[nH]c(=O)[nH]1 | 13 | . | . | . | .
Cc1ccc2ccc(S(=O)(=O)NCc3ccco3)cc2c1 | . | . | . | . | .
CC(C)C(NC(=O)/C=C/c1ccc(F)cc1)C(C)C | . | . | . | 288.2 | .
Oc1ccc(Cl)cc1CNCc1ccc(C(F)(F)F)cc1 | . | . | / | . | .
COCCCNCCCCOc1ccc(Br)cc1Cl | . | . | . | 280 | .
CC(C)c1ccc(CNc2ccc3c(c2)ncn3C)cc1 | . | . | -79 | . | .
COc1cc(OC)cc(-n2c3nc4ccccc4nc3c3c(=O)n(CC4CCCO4)cnc32)c1 (stereo not given) | / | 1.1 | . | . | .
C/C(=N\Nc1ccc(F)cc1F)c1ccc(N2CCOCC2)cc1 | . | . | . | 279.3 | .
CCCn1c(SCC(=O)Nc2ccc(OCC)cc2)nnc1C(C)C | . | . | . | 344 | .
N#Cc1c(NC(=O)c2cccc(S(=O)(=O)Nc3ccc(C(=O)O)cc3)c2)sc2c1CCCC2 | . | . | . | . | .
O=C(C1CCCO1)N1CCN(C(=S)Nc2ccc(Cl)cc2Cl)CC1 (stereo not given) | 17 | . | . | . | .
O=C(N/N=C/c1ccc(O)cc1O)C(=O)N/N=C/c1ccc(O)cc1O | . | . | -86 | . | .
Cc1cccc(OCC(=O)Nc2ccccc2N2CCCCC2)c1C | 8.8 | . | . | . | .
CC(Cl)C(=O)NN=C(c1ccccc1)c1ccccc1 (stereo not given) | . | . | . | 468 | .
CN(c1ccccc1)c1ccc(/C=C(/CCC(=O)O)c2nc3ccccc3s2)cc1[N+](=O)[O-] | . | / | / | / | .
N#C/C(=C\c1ccc(O)c(O)c1)C(=O)NCCc1ccccc1 | . | . | / | 274 | .
COC(=O)CCC(=O)Nc1nc(-c2ccccc2)cs1 | . | . | . | 334 | .
c1ccc(CCc2nc(-c3ccccc3)no2)cc1 | . | . | -93.8 | . | .
COc1ccc2c(c1)C(c1cccs1)=NNC(c1ccncc1)=N2 | . | . | . | . | .
CC1CN(C(=O)COC(=O)c2cncc(Br)c2)CC(C)O1 (stereo not given) | . | / | / | / | /
O=C(O)c1ccc(N/N=C/C2=Cc3ccccc3OC2)cc1 | . | . | -91 | . | .
COc1ccccc1OCC(=O)Nc1ccc2c(c1)OCCO2 | . | . | . | . | .
CCCN(CC(=O)Nc1ccccc1C)C(=O)Cc1c(C)nc2ccccc2c1C | . | . | / | . | .
SMILES | V-ATPase pHluor | Efflux pump inh | AI-2 QS modul | SUMO Mot1 rescue | ATG4B inhibitor
COc1ccc(CSc2nnc3[nH]c(=O)cc(N)n23)cc1 | . | . | -80 | . | .
COc1ccc(CN2CCNC(=O)C2CC(=O)N2CCCN(C(C)=O)CC2)c(OC)c1 (stereo not given) | . | . | . | . | .
CC(C)CN(C(=O)COC(=O)c1cc2ccccc2cc1O)c1c(N)n(Cc2ccccc2)c(=O)[nH]c1=O | . | / | / | / | .
CCOC(=O)C1=C(O)c2ccccc2C(=O)/C1=C\c1ccc(CC)cc1 | . | . | . | . | .
Fc1cccc(Oc2nc3ccccc3n3cccc23)c1 | . | . | . | . | .
COc1ccc(CC(=O)n2[nH]c(=O)cc(C)c2=O)cc1OC | . | . | . | . | .
N#CCc1cnc2ccccc2n1 | . | . | . | . | .
Cn1c(=O)c2c(-c3ccccc3)n(Cc3cccnc3)cc2n(C)c1=O | . | . | . | 290 | .
CNC(=O)[C@@]1(C)C=C[C@@H](Cc2ccccc2)N1C(=O)OC | . | . | . | 271 | .
COc1cc(C(=O)NCC(=O)Nc2ccc(F)c(F)c2)ccc1OCC(=O)N1CCOCC1 | . | . | . | . | .
O=c1[nH]c(O)c(/C=C2\C=Nc3ccc(Br)cc32)[nH]1 | . | . | . | . | .
C[C@]12CC[C@@H]3c4ccc(O)cc4CC[C@H]3[C@@H]1CCC2=O | 93 | . | . | . | .
COc1ccc(N2C(=O)NC(NS(=O)(=O)c3ccc(NC(C)=O)cc3)(C(F)(F)F)C2=O)cc1 (stereo not given) | . | . | . | . | .
Cc1nn(-c2ccccc2)c2c1C(c1ccc(Cl)cc1)N(c1ccccc1)C(=O)N2 (stereo not given) | . | . | . | . | .
c1ccc(Nc2cc(Nc3ccccc3)[nH]n2)cc1 | . | . | -88 | . | .
COc1ccccc1NC(=S)NNC(=O)c1nn(C)cc1Cl | . | . | . | . | .
COc1ccc(C(=O)c2cn[nH]c2-c2ccc(C)cc2O)cc1 | . | . | -86 | . | .
COc1cccc(OCC(=O)Nc2ccncc2)c1 | . | . | . | . | .
O=C(c1csc(Nc2cccc3ccccc23)n1)N1CCCC1 | . | . | . | 607 | .
O=C(Nc1ccc(Cl)c(Cl)c1)OCc1cnc(Cl)s1 | . | . | . | . | .
O=C(NC(=S)Nc1ccc(F)c(Cl)c1)C1CC1 | . | . | -78.3 | . | .
CCCNc1cc(=S)nc(N)[nH]1 | . | . | . | . | .
COc1ccc(C(=O)CCc2nc3ccccc3s2)cc1 | . | . | . | 355.1 | .
CCN(C[C@H]1N[C@@](CC)(C(=O)OC)[C@H]2C(=O)N(C)C(=O)[C@@H]12)S(=O)(=O)c1ccc(OC(F)(F)F)cc1 | . | . | / | . | .
CC(=O)Oc1cc2c(cc1Cl)C1(CC(c3ccccc3Cl)O2)CC(C)(C)NC(=S)N1 (stereo not given) | . | 114 | . | . | .
SMILES | V-ATPase pHluor | Efflux pump inh | AI-2 QS modul | SUMO Mot1 rescue | ATG4B inhibitor
Oc1ccc(Cl)cc1Cc1cc(Cl)ccc1O | . | . | -112 | . | .
O=C(CNC(=O)C(c1ccccc1)c1ccccc1)N/N=C\c1ccc(C(=O)O)cc1 | . | . | . | . | .
COc1cc(OC)c2c(c1O)OC(c1ccccc1)CC2=O (stereo not given) | . | . | . | 696 | .
CC(C)c1ccc(NC(=O)c2cccc(Br)c2)cc1 | . | . | . | . | .
COc1ccc(/C=C(\NC(=O)c2ccccc2)C(=O)NC2CCS(=O)(=O)C2)cc1 (stereo not given) | . | . | . | 269 | .
O=C(O)CCNC(=O)CCCn1nnc2ccccc2c1=O | . | . | . | . | .
Cc1ccccc1NC(=O)Cn1c(CCC(=O)O)ccc1-c1cccs1 | . | . | . | . | .
Oc1c(CN2CCc3ccccc3C2)cc(Cl)c2cccnc12 | . | . | -89 | . | .
O=C(OCCCN=C1NS(=O)(=O)c2ccccc21)C1CC(=O)N(c2ccc(Cl)cc2)C1 (stereo not given) | . | . | . | . | .
